Several values for one entry are separate records, joined by “and”; a condition that tells them apart may be missing. Equal entries are not always repeated. Some compounds were tested as several samples or in several runs, with calls that do not always agree. Activity calls are given as the source filed them. Rule for the calls: active = hit-call score of the fitted dose curve at least 0.9, where 1 is the maximum; inactive = score below 0.9.
Experiment: BSK_BF4T_SRB: Viability Assessment in the BioMAP Diversity Plus: BF4T Assay (AID 2284274)
Details: primary human bronchial epithelial cells with fibroblasts
Description: BSK_BF4T is a cell-based, multiplexed-readout assay that uses bronchial epithelial cells and dermal fibroblasts, a human vascular primary cell, with measurements taken at 24 hours after chemical dosing in a microplate: 96-well plate.BSK_BF4T_SRB is an assay component measured in the BSK_BF4T assay. It measures 0.1% sulforhodamine related to cell death using Sulforhodamine staining technology.Data from the assay component BSK_BF4T_SRB was analyzed at the endpoint, BSK_BF4T_SRB, in the positive analysis fitting direction relative to DMSO as the negative control and baseline of activity. Using a type of viability reporter, gain or loss-of-signal activity can be used to understand protein changes. To generalize the intended target to other relatable targets, this assay endpoint is annotated to the 'cell morphology' intended target family, where the subfamily is 'cell conformation'.
The levels of cell surface (or secreted, indicated by the prefix "s") biomarker endpoints were measured by ELISA. Overt cytotoxicity to cells in confluent adherent cultures (all systems other than the BT system) was assessed by measuring total protein levels using sulforhodamine B (SRB) staining in parallel cultures at the time of biomarker measurements, indicated as SRB endpoints. For proliferation assays for adherent cell types, individual cell types are cultured at sub-confluence and relative cell numbers quantified by SRB staining at time points optimized for each system (48 h: 3C and CASM3C systems; 72 h: BT and HDF3CGF systems; 96 h: SAg system). SRB was performed by staining cells with 0.1% SRB after fixation with 10% TCA and reading wells at 560 nm.Viability and proliferation of PBMC (T cells) was quantified by Alamar Blue reduction for the SAg and BT systems. For PBMC viability (referred to as PBMC Cytotoxicity within the assay endpoint names), cells were plated (75,000/well in a 96-well plate) and then chemical samples added for 1 h before addition of activators, SEB and TSST-1 (20 ng/mL final concentration each). Cells were incubated for 90 h. Then, Alamar Blue (20 uL/well) (Invitrogen, Cat DAL1100) was added for 6 h, and the plates were read with a fluorescence microplate reader at 546/580 nm (excitation/emission). For PBMC proliferation, cells were plated and activated as above but incubated for only 16 h prior to addition of Alamar Blue. Plates were read after 6 h.

Row | Compound | AC50 | outcome
1 | O=C(O)C(F)(F)C(F)(F)C(F)(F)C(F)(F)C(F)(F)C(F)(F)C(F)(F)C(F)(F)Cl | 36.9 µM (active) and 39.9 µM (active) | 
2 | FC(F)(F)C(F)(F)C(F)(F)C(F)(F)C(F)(F)C(F)(F)C(F)(F)C(F)(F)CCS |  | inactive
3 | O=C(O)C(F)(F)C(F)(F)C(F)(F)C(F)(F)C(F)(F)C(F)(F)C(F)(F)C(F)(F)C(F)(F)C(F)(F)C(F)(F)C(F)(F)F |  | inactive
4 | FC(F)(F)C(F)(F)C(F)(F)C(F)(F)C(F)(F)CCI |  | inactive
5 | C=C(C)C(=O)OCC(F)(F)C(F)(F)C(F)(F)F |  | inactive
6 | C=CC(F)(F)C(F)(F)C(F)(F)C(F)(F)C(F)(F)C(F)(F)C(F)(F)C(F)(F)C=C |  | inactive
7 | O=C(O)C(F)(F)C(F)(F)C(F)(F)F |  | inactive
8 | O=P(O)(O)OCCC(F)(F)C(F)(F)C(F)(F)C(F)(F)C(F)(F)C(F)(F)F |  | inactive
9 | FC(F)(F)C(F)(F)C(F)(F)C(F)(F)C(F)(F)C(F)(F)C(F)(F)I |  | inactive
10 | C=CC(=O)OCC(F)(F)C(F)(F)C(F)(F)C(F)(F)COC(=O)C=C |  | inactive
11 | OCCCC(F)(F)C(F)(F)C(F)(F)F |  | inactive
12 | FC(F)(F)C(F)(F)C(F)(F)C(F)(F)CCI |  | inactive
13 | O=C(O)C(F)(F)C(F)(F)C(F)F |  | inactive
14 | O=S(=O)(OCCOC(F)(F)F)C(F)(F)F |  | inactive
15 | C=CC(F)(F)C(F)(F)C(F)(F)C(F)(F)C(F)(F)C(F)(F)C(F)(F)C(F)(F)F |  | inactive
16 | O=C(CC(=O)C(F)(F)C(F)(F)F)C(F)(F)F |  | inactive
17 | O=C(O)C(F)(OC(F)(F)C(F)(OC(F)(F)C(F)(F)C(F)(F)F)C(F)(F)F)C(F)(F)F (stereo not given) |  | inactive
18 | FC1CC(F)(F)C(F)(F)C1(F)F (stereo not given) |  | inactive
19 | FC(F)(F)C(F)(F)C(F)(F)N(C(F)(F)C(F)(F)C(F)(F)F)C(F)(F)C(F)(F)C(F)(F)F |  | inactive
20 | O=C(O)C(F)(OC(F)(F)C(F)(OC(F)(F)C(F)(OC(F)(F)C(F)(F)C(F)(F)F)C(F)(F)F)C(F)(F)F)C(F)(F)F (stereo not given) |  | inactive

Row | Compound | AC50 | outcome
21 | OCC(F)(F)C(F)(F)C(F)(F)C(F)(F)C(F)(F)C(F)(F)F |  | inactive
22 | O=C(O)C(F)(F)C(F)(F)OC(F)(F)F |  | inactive
23 | OCCCC(F)(F)C(F)(F)C(F)(F)C(F)(F)C(F)(F)C(F)(F)C(F)(F)F | 51 µM (active) and 53.6 µM (active) | 
24 | Cc1ccc(S(=O)(=O)OCC(F)(F)C(F)(F)C(F)(F)C(F)(F)C(F)(F)C(F)F)cc1 |  | inactive
25 | O=C(O)C(F)(F)C(F)(F)C(F)(F)C(F)(F)C(F)(F)C(F)(F)C(F)(F)C(F)(F)C(F)(F)C(F)F | 41.7 µM (active) and 40.8 µM (active) | 
26 | O=C(O)C=C(C(F)(F)F)C(F)(F)F |  | inactive
27 | O=C(O)C(F)(F)C(F)(F)F |  | inactive
28 | FC(F)(F)C(F)(F)C(F)(F)CI |  | inactive
29 | FC(F)(F)C(F)(F)C(F)(F)C(F)(F)C(F)(F)C(F)(F)CCS |  | inactive
30 | O=C(O)C(F)(F)C(F)(F)C(F)(F)C(F)(F)C(F)(F)C(F)(F)C(F)(F)C(F)(F)C(F)(F)C(F)(F)C(F)(F)C(F)(F)C(F)(F)F |  | inactive
31 | O=C(Cl)C(F)(F)C(F)(F)C(F)(F)C(F)(F)C(F)(F)C(F)(F)C(F)(F)C(F)(F)F | 30 µM (active) and 50.1 µM (active) | inactive
32 | FC(F)(F)C(F)(F)C(F)(F)C(F)(F)C(F)(F)C(F)(F)C(F)(F)Br |  | inactive
33 | O=S(=O)(OCC(F)F)C(F)(F)F |  | inactive
34 | O=C(O)C(F)(F)C(F)(F)C(F)(F)C(F)(F)F |  | inactive
35 | OCC(F)(F)C(F)(F)C(F)(F)C(F)F |  | inactive
36 | O=S(=O)(O)C(F)(F)C(F)(F)C(F)(F)C(F)(F)C(F)(F)C(F)(F)C(F)(F)F |  | inactive
37 | N=C(N)C(F)(F)C(F)(F)C(F)(F)C(F)(F)C(F)(F)C(F)(F)C(F)(F)F |  | inactive
38 | FC(F)(Br)C(F)(F)C(F)(F)C(F)(F)C(F)(F)C(F)(F)Br |  | inactive
39 | C=C(C)C(=O)OCCC(F)(F)C(F)(F)C(F)(F)C(F)(F)C(F)(C(F)(F)F)C(F)(F)F |  | inactive

Reference: PubChem BioAssay (EPA / NIEHS)
